Experimental data as given in the supplement of paper PMC10646978.
± gives the standard deviation.

How the values were obtained:
Conditions in all cases: modulator concentration 10 µM
[1] = test system: RAW-Dual (murine macrophage reporter line); experiment: NF-kB reporter (SEAP) activity fold change vs agonist alone; higher = enhanced NF-kB activity
In short: (§1)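 RAW-Dual murine macrophage reporter cells were seeded at 50 000 per well in 384-well plates and pre-incubated 1 hour at 37 °C with compound pin-transferred to 10 μM final. After 1 hour, a PRR agonist was added and cells incubated overnight. Supernatant NF-κB (SEAP, QUANTI-Blue, 620 nm absorbance) and IRF (Lucia luciferase, QUANTI-Luc, luminescence) signals were divided by the mean agonist-only control on the same plate to give fold change. Two replicate plates were averaged, with errors by propagation.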

[2] = test system: RAW-Dual (murine macrophage reporter line); experiment: IRF reporter (Lucia luciferase) activity fold change vs agonist alone; higher = enhanced IRF activity
In short: as §1

[3] = test system: RAW-Dual (murine macrophage reporter line); experiment: viability score (confluency relative to resting cells, overnight) (fraction); higher = more viable, active = viable (0.7 or more)
In short: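 RAW-Dual macrophages in 384-well plates were incubated overnight with compound, final concentration 10 μM. Confluency images from IncuCyte were processed in IncuCyte software into two masks covering all imaged wells. The viability score is each well's confluency relative to resting cells, and a compound met the cutoff when both masks exceeded 70% of resting cells.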

[4] = agonist: CpG ODN 1826 0.5 ug/mL

| SMILES | NF-kB reporter [1, 4] | NF-kB reporter ([1]; agonist: LPS 0.1 ug/mL) | NF-kB reporter ([1]; agonist: MPLA […]) | IRF reporter ([2]; agonist: 3'3'-cGAMP 10 ug/mL) | IRF reporter ([2]; agonist: LPS 0.1 ug/mL) | IRF reporter ([2]; agonist: MPLA […]) | viability score [3] |
| --- | --- | --- | --- | --- | --- | --- | --- |
| OC1(c2ccc(Cl)c(C(F)(F)F)c2)CCN(CCCC(c2ccc(F)cc2)c2ccc(F)cc2)CC1 | 0.101 ± 0.0057 | 0.173 ± 0.12 | 0.103 ± 0.0063 | 0.0719 ± 0.0038 | 0.145 ± 0.11 | 0.0408 ± 0.004 | 0.0235 (inactive) |
| O=C1CNC(=O)N1CC(O)Cn1c2ccc(Br)cc2c2cc(Br)ccc21 (stereo not drawn) | 0.998 ± 0.091 | 0.791 ± 0.068 | 0.908 ± 0.025 | 0.989 ± 0.22 | 0.928 ± 0.044 | 0.698 ± 0.079 | 0.926 (active) |
| COc1ccc(Br)cc1C(=O)Nc1cc(C(F)(F)F)cc(C(F)(F)F)c1 | 1.2 ± 0.11 | 0.99 ± 0.096 | 1.01 ± 0.044 | 0.982 ± 0.036 | 0.991 ± 0.07 | 1.05 ± 0.14 | 0.999 (active) |
| CC(=NNC(=O)COc1ccc(Cl)cc1[N+](=O)[O-])c1cccc(Br)c1 | 0.961 ± 0.091 | 1.11 ± 0.064 | 0.89 ± 0.053 | 0.983 ± 0.032 | 1.47 ± 0.22 | 1.19 ± 0.22 | 1 (active) |
| COC(=O)N[C@H](C(=O)N[C@@H](Cc1ccccc1)[C@@H](O)CN(Cc1ccc(-c2ccccn2)cc1)NC(=O)[C@@H](NC(=O)OC)C(C)(C)C)C(C)(C)C.O=S(=O)(O)O | 1.78 ± 0.14 | 1.27 ± 0.1 | 1.46 ± 0.15 | 0.886 ± 0.064 | 1.02 ± 0.061 | 1.14 ± 0.1 | 1.01 (active) |
| CC(=O)Nc1ccc(CC(=O)N2C3C=CCC2CC3)cc1 (stereo not drawn) | 1.32 ± 0.32 | 1.06 ± 0.059 | 1.04 ± 0.14 | 1.01 ± 0.034 | 1.23 ± 0.14 | 1.14 ± 0.19 | 0.954 (active) |
| Cc1cccc(C)c1N(CC(=O)Nc1ccc(-c2ncon2)cc1)C(=O)C1CCS(=O)(=O)CC1 | 1.06 ± 0.083 | 0.939 ± 0.075 | 1.05 ± 0.024 | 0.976 ± 0.098 | 0.997 ± 0.13 | 0.982 ± 0.086 | 0.999 (active) |
| CCOC(=O)C1=C[C@]2(CC)CCCN3CCc4c(n1c1ccccc41)[C@@H]32 | 0.825 ± 0.057 | 0.946 ± 0.077 | 0.994 ± 0.07 | 0.998 ± 0.045 | 1.21 ± 0.15 | 1.4 ± 0.46 | 0.949 (active) |
| CC(C)(O)C#Cc1ccccn1 | 0.931 ± 0.052 | 0.93 ± 0.14 | 0.909 ± 0.072 | 0.916 ± 0.05 | 1.11 ± 0.096 | 1.08 ± 0.29 | 1.01 (active) |
| NC(=O)c1cc2ccccc2oc1=NCc1ccccc1 | 0.907 ± 0.09 | 1.06 ± 0.067 | 0.91 ± 0.1 | 0.946 ± 0.023 | 1.16 ± 0.16 | 1.07 ± 0.22 | 1.01 (active) |
| COC(=O)CNC(c1ccccc1)c1cc(Br)ccc1NC(=O)c1ccccc1Br (stereo not drawn) | 0.826 ± 0.07 | 0.777 ± 0.041 | 1.52 ± 0.053 | 0.632 ± 0.035 | 1.1 ± 0.14 | 1.52 ± 0.22 | 0.988 (active) |
| NC(=NOC(=O)c1ccc2nsnc2c1)c1ncon1 | 1.04 ± 0.17 | 0.965 ± 0.084 | 0.905 ± 0.088 | 0.922 ± 0.035 | 1.05 ± 0.11 | 1.18 ± 0.12 | 0.996 (active) |
| O=C1C(Cl)=C(N2CCCCC2)C(=O)N1c1cc(Cl)c(Cl)cc1Cl | 0.743 ± 0.063 | 0.737 ± 0.049 | 0.857 ± 0.03 | 0.352 ± 0.026 | 1.07 ± 0.1 | 1.01 ± 0.15 | 0.993 (active) |
| COc1ccc2c(c1)c(=O)oc1cc(OCc3cccc(C(F)(F)F)c3)ccc12 | 1.03 ± 0.076 | 1.01 ± 0.1 | 1.04 ± 0.027 | 0.998 ± 0.047 | 0.97 ± 0.046 | 1.11 ± 0.11 | 0.995 (active) |
| CNCCCC12CCC(c3ccccc31)c1ccccc12.Cl | 0.507 ± 0.083 | 1.1 ± 0.24 | 1.32 ± 0.074 | 0.542 ± 0.038 | 1.36 ± 0.34 | 2.48 ± 0.34 | 0.29 (inactive) |
| Clc1nc(N2CCOCC2)nc(N(c2ccccc2)c2ccccc2)n1 | 0.889 ± 0.077 | 0.908 ± 0.086 | 1.08 ± 0.12 | 1.02 ± 0.049 | 1.41 ± 0.22 | 1.53 ± 0.42 | 1.03 (active) |
| Cn1cc(-c2cc(CNC(=O)c3cncc(Br)c3)ccn2)cn1 | 0.92 ± 0.041 | 1.05 ± 0.1 | 1.15 ± 0.065 | 0.872 ± 0.057 | 1.1 ± 0.17 | 1.3 ± 0.41 | 0.943 (active) |
| Nc1ccn(C[C@@H](CO)OCP(=O)(O)O)c(=O)n1 | 1 ± 0.25 | 0.97 ± 0.057 | 0.961 ± 0.064 | 0.906 ± 0.03 | 1.3 ± 0.14 | 1.14 ± 0.16 | 1.01 (active) |
| CC1=NN(C(=O)CCCc2ccccc2)C(O)(c2ccc(Cl)cc2)C1 (stereo not drawn) | 0.923 ± 0.1 | 1 ± 0.13 | 1.02 ± 0.049 | 0.899 ± 0.2 | 1.1 ± 0.065 | 1.13 ± 0.15 | 0.999 (active) |
| Cc1ccc(C23CC4CC(CC(CN)(C4)C2)C3)cc1C.Cl | 0.652 ± 0.44 | 0.309 ± 0.056 | 1.08 ± 0.35 | 0.11 ± 0.0065 | 0.32 ± 0.1 | 0.256 ± 0.11 | 0.51 (inactive) |
| CCOc1ccccc1OCCCCOc1cccc(Cl)c1 | 0.947 ± 0.15 | 1.04 ± 0.093 | 0.951 ± 0.084 | 0.956 ± 0.025 | 1.21 ± 0.15 | 1.23 ± 0.2 | 1 (active) |
| Cc1cc(=O)nc(SCCc2ccccc2)[nH]1 | 1.13 ± 0.11 | 1.27 ± 0.082 | 1.15 ± 0.041 | 0.952 ± 0.079 | 1.06 ± 0.053 | 1.2 ± 0.091 | 0.687 (inactive) |
| CC(C)=CCC/C(C)=C/CC/C(C)=C/CSc1ccccc1C(=O)O | 1.32 ± 0.071 | 0.929 ± 0.074 | 2.18 ± 0.19 | 0.18 ± 0.011 | 0.52 ± 0.084 | 0.721 ± 0.16 | 0.902 (active) |
| Cc1cc(C)c(NC(=O)c2ccc(Oc3nccs3)cc2)c(C)c1 | 0.893 ± 0.039 | 1.12 ± 0.098 | 1.22 ± 0.18 | 0.844 ± 0.048 | 0.939 ± 0.21 | 1.06 ± 0.42 | 1.01 (active) |
